Bioassay records from PubChem BioAssay.
FLuc modulator – qHTS profiling assay for firefly luciferase inhibitor/activator using purifed enzyme and Km concentrations of substrates (counterscreen for miR-21 project). purified FLuc, Km substrates, luminescence inhibition. 6.9% of 360,000 active. Potency, µM (series often up to 57.5 µM), for inactives: at the top dose activity change, negative = inhibition, usual class: inhibitors. Luciferin 4-monooxygenase (Photinus pyralis), P08659;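 further: plate controls were vehicle for no effect and reference inhibitor for full effect; nearly all actives have a fitted effect of over 55% in size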
Target sequence (P08659 whole entry, looked up): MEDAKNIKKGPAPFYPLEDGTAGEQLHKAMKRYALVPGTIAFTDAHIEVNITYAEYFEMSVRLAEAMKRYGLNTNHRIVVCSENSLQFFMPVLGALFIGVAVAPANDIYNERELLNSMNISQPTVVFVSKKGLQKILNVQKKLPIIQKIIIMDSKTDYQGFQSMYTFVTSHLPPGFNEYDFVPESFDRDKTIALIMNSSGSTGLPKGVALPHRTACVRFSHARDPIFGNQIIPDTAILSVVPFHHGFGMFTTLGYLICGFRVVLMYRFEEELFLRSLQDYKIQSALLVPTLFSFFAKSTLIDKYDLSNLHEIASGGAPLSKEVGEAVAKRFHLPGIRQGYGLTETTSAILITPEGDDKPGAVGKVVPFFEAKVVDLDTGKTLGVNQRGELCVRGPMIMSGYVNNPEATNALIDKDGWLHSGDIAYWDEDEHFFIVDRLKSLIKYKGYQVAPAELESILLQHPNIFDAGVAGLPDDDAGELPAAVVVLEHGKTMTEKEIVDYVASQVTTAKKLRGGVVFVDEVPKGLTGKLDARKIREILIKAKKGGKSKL
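Purified P. pyralis luciferase (10nM final) with 10uM D-luciferin and 10uM ATP (Km levels) in 50mM Tris acetate pH 7.5, 10mM Mg acetate, 0.01% Tween-20, 0.05% BSA; qHTS 6-point titration, ~60 µM downward; luminescence read.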
NPC1 promoter act – qHTS Assay for NPC1 Promoter Activators; Huh7 NPC1 promoter luciferase reporter, 24 h; Potency, µM (titrated, usually from 9.22 µM), inactives show top-dose activation, actives largely listed as activators; 2.4% of 320,000 active; further: % of control where 0% means no effect; nearly all actives have a fitted effect of over 60% in size
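Compounds in DMSO were transferred onto Huh7 NPC1-luciferase reporter cells pre-incubated 2 h; after 24 h at 37 °C, Amplite reagent was dispensed and luminescence recorded 10 min later.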
SMN2 splice up – qHTS Assay for Enhancers of SMN2 Splice Variant Expression | HEK293 SMN2-luciferase splicing reporter, luminescence, 30-36 h | Potency, µM (doses to about 46.1 µM), without a hit: top-dose activity change, positive = activation, usual class: activators | 2.8% of 210,000 active | AID 1458, 2008; further: % of control where 0% means no effect; nearly all actives have a fitted effect of over 55% in size
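qHTS luciferase splicing reporter: luminescence rises when SMN2 exon 7 is included in transfected HEK293 cells. Compound exposure lasted 30-36 h at 37C, with 4.5 mM final sodium butyrate as control, followed by a ONE-Glo read.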
ELG1 genotox – qHTS screen for small molecules that induce genotoxicity in human embryonic kidney (HEK293T) cells expressing luciferase-tagged ELG1. AID 504466, 2011. Potency, µM (titrated, usually from 46 µM), for the others: top-dose activity change, positive = activation, most hits filed as activators. 1.3% of 330,000 active. HEK293T ELG1-luciferase reporter, luminescence, 16 h; further: % of control where 0% means no effect; nearly all actives have a fitted effect of over 60% in size
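Step 1: seed 2,000 HEK293T ELG1-luciferase cells per well. Step 2: add compound or DMSO, incubate 16 hr at 37 °C. Step 3: ONE-Glo, 30 min at room temperature, read luminescence.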
ELG1 DNA repair – qHTS screen for small molecules that inhibit ELG1-dependent DNA repair in human embryonic kidney (HEK293T) cells expressing luciferase-tagged ELG1. HEK293T ELG1-luciferase reporter, luminescence, 16 h; DNA damage induced by 5-fluorouridine. Potency, µM (titrated, usually from 46.1 µM), for the others: at the top dose activity change, negative = inhibition, hits mostly inhibitors. 2.3% of 330,000 active. AID 504467, 2011; further: on the % scale 0 is the no-effect control and ±100 the full control effect; nearly all actives have a fitted effect of over 55% in size
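DMSO vehicle served as the neutral condition. Each well held 2,000 cells given 5-fluorouridine plus compound; after 16 hr at 37 °C/5% CO2, ONE-Glo was added and luciferase measured 30 min later.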
Rab9 promoter act – qHTS Assay for Rab9 Promoter Activators. Huh7 Rab9 promoter-luciferase reporter, luminescence, 24 h. Potency, µM (highest dose often 9.22 µM), without a hit: at the top dose activation, negative = inhibition, actives largely listed as activators. 2.8% of 320,000 active. AID 485297, 2010; further: % of control where 0% means no effect; nearly all actives have a fitted effect of over 60% in size
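Using Huh7 cells stably transfected with Rab9 promoter–luciferase, compounds were incubated 24 h at 37 °C, 5% CO2; luciferase luminescence was read 10 min after reagent addition.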
Numbers without * were called inactive; [ ] = dose if it differs, or a comment. A selection: hits, their analogues and other compounds. The true share with any hit is near 9.2%. The call rests on the fitted dose curve; in most records, active means well fitted curve in the direction sought with a large enough effect; inconclusive means small, poorly fitted or top-dose-only effect, or another doubt; inactive means no such curve, though single readings can be large; an effect the other way counts as inactive or inconclusive. Potency means the concentration at half of the fitted maximal effect.

For COc1ccc(-c2cc3ccc(OC(C)C(=O)O)cc3oc2=O)cc1 (stereo unspecified) the results were FLuc modulator 27µM*, NPC1 promoter act 22%, ELG1 genotox inconclusive, ELG1 DNA repair inconclusive and Rab9 promoter act 27%.
For Cc1ccc(NC2=C([N+](=O)[O-])CS(=O)(=O)C2)cc1 the results were FLuc modulator 13µM*, NPC1 promoter act 8%, SMN2 splice up 18%, ELG1 genotox 26%, ELG1 DNA repair inconclusive and Rab9 promoter act 13%.
Screening COc1ccc(OC)c2sc(N3CCN(C(=O)CCS(=O)(=O)c4ccc(F)cc4)CC3)nc12 returned FLuc modulator -3%.
For Cc1nnc(C)n1/N=C/c1c(O)ccc2ccccc12 the results were FLuc modulator -2%, NPC1 promoter act 1%, ELG1 genotox 4%, ELG1 DNA repair 26% and Rab9 promoter act -4%[1.84 µM].
For Cn1cccc1C(=O)OCc1ccc(F)cc1 the results were FLuc modulator inconclusive, NPC1 promoter act -3%, ELG1 genotox inconclusive, ELG1 DNA repair 11% and Rab9 promoter act 3%.
For C[C@@H](O)CCC[C@H](O)/C=C/[C@@H]1[C@@H](C/C=C\CCCC(=O)O)[C@@H](O)C[C@H]1O the results were SMN2 splice up 12%.
Cc1cc(NC(=O)COC(=O)c2c(Cl)cccc2Cl)no1 was read as FLuc modulator -19%, NPC1 promoter act 3%, ELG1 genotox 1%, ELG1 DNA repair 2% and Rab9 promoter act 13%.
Screening Cc1ccnc(NC(=O)COC(=O)c2ccc(F)cc2F)n1 returned FLuc modulator -1%, NPC1 promoter act 0%, ELG1 genotox -1%, ELG1 DNA repair 2% and Rab9 promoter act -1%.
For COc1cc(/C=N/Nc2nc(C)cc(C)n2)ccc1OC(=O)c1ccco1 the results were FLuc modulator -18%, NPC1 promoter act 1%, SMN2 splice up -12%, ELG1 genotox 13%, ELG1 DNA repair 14% and Rab9 promoter act 2%.
Screening CC(=O)Nc1ccc(NCC(=O)c2ccccc2)cc1 returned FLuc modulator 15µM*, NPC1 promoter act -2%, ELG1 genotox 9%, ELG1 DNA repair 5% and Rab9 promoter act 0%.
CC(=O)NCCc1c[nH]c2ccc(OCC(O)CNC(C)(C)C)cc12 (stereo unspecified) was read as FLuc modulator -2%, NPC1 promoter act -2%, ELG1 genotox 0%, ELG1 DNA repair 1% and Rab9 promoter act 1%.
For CC(=O)NCc1ccc(-c2csc(NC(=O)CCc3nc4ccccc4c(=O)[nH]3)n2)s1 the results were ELG1 genotox -4% and ELG1 DNA repair 21µM*.
For COc1ccc(S(=O)(=O)N(C)C)cc1NC(=O)c1ccc2c(c1)NC(=O)C(C)S2 (stereo unspecified) the results were FLuc modulator 0%, NPC1 promoter act -2%, ELG1 genotox -1%, ELG1 DNA repair -30% and Rab9 promoter act -9%.
For COc1cc(OC)cc(C(=O)Nc2ccc3c(c2)OCCO3)c1 the results were FLuc modulator 3µM*, NPC1 promoter act 4µM*, SMN2 splice up 10µM*, ELG1 genotox inconclusive, ELG1 DNA repair inconclusive and Rab9 promoter act 3.2µM*.
`O=C(COC(=O)c1ccccc1O)NCc1ccccc1Cl` gave ELG1 genotox 0% and ELG1 DNA repair -4%.
For CCOC(=O)Cc1csc(NC(=O)COC(=O)/C=C/c2ccc(OC)cc2)n1 the results were ELG1 genotox -2% and ELG1 DNA repair 0%.
Screening Cc1ccc(C)c(OCC(=O)N/N=C\c2cccn2C)c1 returned FLuc modulator 3%, NPC1 promoter act 0%, SMN2 splice up 5%, ELG1 genotox -2%, ELG1 DNA repair -6% and Rab9 promoter act -3%.
`O=C1C=C(N2CCCCCC2)C(=O)N1c1ccc(Cl)cc1` gave FLuc modulator 2.1µM*, NPC1 promoter act 1.6µM*, ELG1 genotox inconclusive, ELG1 DNA repair inconclusive and Rab9 promoter act 2.2µM*.
Screening O=C(C1=C[C@@H](c2csc3ccccc23)C[C@@H](OCc2ccc(CO)cc2)O1)N1CCN(Cc2ccccc2)CC1 returned FLuc modulator 1%, NPC1 promoter act 0%, ELG1 genotox -9%, ELG1 DNA repair inconclusive and Rab9 promoter act -7%.
Cc1ccc(S(=O)(=O)N2CCOCC2)cc1NC(=O)COc1ccc(-c2nnco2)cc1 was read as FLuc modulator -12%, NPC1 promoter act -4%, SMN2 splice up -13%, ELG1 genotox -11%, ELG1 DNA repair -26% and Rab9 promoter act 0%.
`CC(C)(C)c1ccc(Oc2coc3cc(OCC(=O)O)ccc3c2=O)cc1` gave FLuc modulator 2.1µM*, NPC1 promoter act 1%, ELG1 genotox 1%, ELG1 DNA repair inconclusive and Rab9 promoter act -11%.
Screening CC(C)(C)c1ccc(S(=O)(=O)NNC(=O)c2cc3ccccc3[nH]2)cc1 returned FLuc modulator 13µM*, NPC1 promoter act 14%, ELG1 genotox inconclusive, ELG1 DNA repair inconclusive and Rab9 promoter act 12%.
COc1cccc(C(N)=O)c1OC(=O)Cc1ccccc1F was read as FLuc modulator inconclusive, NPC1 promoter act 13%, ELG1 genotox 9%, ELG1 DNA repair inconclusive and Rab9 promoter act 17%.
Cc1cc(NC(=O)c2ccc3c(c2)OCO3)no1 was read as FLuc modulator 11µM*, NPC1 promoter act 2.5µM*, SMN2 splice up 11µM*, ELG1 genotox inconclusive, ELG1 DNA repair inconclusive and Rab9 promoter act 1.6µM*.
Screening CCc1nnc(NC(=O)c2sc3nc4cc(C)ccc4cc3c2N)s1 returned FLuc modulator 9.5µM*, NPC1 promoter act 13%, SMN2 splice up -9%, ELG1 genotox -2%, ELG1 DNA repair -5% and Rab9 promoter act 17%.
Screening Cc1cc(C)cc(NC(=O)CCc2c(C)nn(-c3ccc(N4CCCCC4)nn3)c2C)c1 returned FLuc modulator 4.8µM*, NPC1 promoter act inconclusive, ELG1 genotox 10%[9.26 µM], ELG1 DNA repair inconclusive and Rab9 promoter act inconclusive.
c1csc(-c2cnc3ccccc3n2)c1 was read as FLuc modulator 11µM*, NPC1 promoter act 4µM*, SMN2 splice up inconclusive, ELG1 genotox inconclusive, ELG1 DNA repair inconclusive and Rab9 promoter act inconclusive.
Screening Cc1ccc(NC(=O)NC(=O)COc2c(F)c(F)cc(F)c2F)c(C)c1 returned ELG1 genotox -3% and ELG1 DNA repair -1%.
